# High-throughput results (PubChem BioAssay)
# Most compounds without a hit are left out; they make up all but 32% or so of the library.
# CYP2C19 activ = increases human CYP2C19 enzyme activity | P33261 | recombinant CYP2C19, luciferin-H EGE luminescence; active compounds read high; 0 = fully inhibited enzyme, 1 = untreated enzyme | activation factor at 5 µM | 96,000 tested, under 10 active;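 active = activation factor of at least 2 at 5 µM in the primary screen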
# CYP2C9 activ = activators of human CYP2C9 | AID 1024 | 1.4% of 96,000 active | recombinant CYP2C9, luciferin-H conversion, luminescence; active compounds read high; factor 1 = untreated enzyme, 0 = blocked | activation factor at 5 µM | P11712;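 active = activation factor of 2 or more for CYP2C9 at a 5 µM dose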
# Target sequence (P11712 whole entry, looked up): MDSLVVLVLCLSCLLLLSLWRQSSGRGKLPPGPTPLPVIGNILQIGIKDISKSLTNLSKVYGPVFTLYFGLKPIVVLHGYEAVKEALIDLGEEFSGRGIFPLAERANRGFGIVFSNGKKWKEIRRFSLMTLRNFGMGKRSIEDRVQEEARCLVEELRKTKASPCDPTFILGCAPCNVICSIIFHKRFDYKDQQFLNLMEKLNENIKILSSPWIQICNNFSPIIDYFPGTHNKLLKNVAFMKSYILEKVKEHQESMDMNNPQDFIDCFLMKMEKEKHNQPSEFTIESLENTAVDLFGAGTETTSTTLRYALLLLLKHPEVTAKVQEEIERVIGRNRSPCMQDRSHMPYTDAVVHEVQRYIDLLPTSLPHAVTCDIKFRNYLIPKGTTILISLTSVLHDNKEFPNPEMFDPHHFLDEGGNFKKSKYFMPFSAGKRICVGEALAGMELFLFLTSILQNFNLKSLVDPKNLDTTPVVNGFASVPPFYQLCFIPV
# CYP2C9 inh = blocks human cytochrome P450 2C9. 20% of 96,000 active. P11712. AID 777. CYP2C9 Supersomes, luciferin-H conversion, luminescence. inhibition, % at 5 µM;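 active = blocking of liver enzyme CYP2C9 beyond about 50% at 5 µM, limit read from the data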
# PostGolgi ctrl = inhibits growth of the yeast control strain. 5% of 98,000 active. efflux-deficient yeast background strain, growth absorbance A615, 16 h. inhibition, % at 10 µM. AID 738
# PostGolgi yeast = growth inhibition of a yeast mutant, post-Golgi transport screen; post-Golgi transport phenotypic cell assay; inhibition, % at 10 µM; 0.9% of 98,000 active; AID 739;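 also: yeast cells grown in 1536-well plates; yeast grown about 18 h at 30C before absorbance read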
# CYP2C19 inhib = inhibitors of human CYP2C19 | inhibition, % at 5 µM | P33261 | 21% of 96,000 active | CYP2C19 Supersomes, luciferin-H EGE luminescence, 30 min | AID 778;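 active = CYP2C19 inhibition above a set limit at 5 µM in the primary screen, cut at about 50% in these data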
# Hits are given with their value; n = inactive; x = no result given. Rule as the data show it, unless noted: active = inhibition above about 30%; inactive = the rest.
SMILES,CYP2C19 activ,CYP2C9 activ,CYP2C9 inh,PostGolgi ctrl,PostGolgi yeast,CYP2C19 inhib
CC(=O)NCCn1c(SCC(=O)NCc2ccco2)nc2ccccc2c1=O,n,n,n,n,n,85
CC1CCCCN1C(=S)NCCc1ccccc1 (stereo not drawn),n,n,n,n,n,95.9
Cc1ccc(S(=O)(=O)N[C@H](C(=O)OCn2nnc3ccccc3c2=O)C(C)C)cc1,n,n,n,34.9,n,n
CCOC(=O)Cn1cc(C=O)c2ccccc21,n,n,n,n,42,n
O=C(COc1ccc(Br)cc1)NCc1ccccn1,n,n,n,n,n,64.9
COc1ccc(S(=O)(=O)N2CCCC2C(=O)Nn2cnnc2)cc1 (stereo not drawn),n,n,n,n,n,n
Oc1ccc(-c2cccc(-c3ccc(O)cc3)n2)cc1,n,n,61,n,n,n
O=C(O)CCCNCc1ccccc1F,n,n,n,n,n,n
CCOC(=O)CC(=O)CSc1[nH]c(=O)cc(C)c1C#N,n,n,n,n,n,n
Fc1ccc(-n2[nH]nnc2=S)cc1N1CCCC1,n,n,50.1,n,n,n
CC(CN1CCOCC1)C(=O)O (stereo not drawn),x,x,x,n,n,x
CC(=O)Nc1nnc(SCC(=O)NCCOc2ccccc2)s1,n,n,n,51,n,n
CCOc1cc(S(=O)(=O)n2c(C)nc3ccccc32)ccc1F,n,n,86,n,n,99
Cc1ccc(N/C(CSC(N)=O)=N\S(=O)(=O)c2ccc(C)cc2)cc1,n,n,n,n,n,n
CCn1cc(S(=O)(=O)CC(=O)Nc2ccc(OC)cc2)c2ccccc21,n,n,n,n,n,56.1
CCCOc1ccc(N2C(=O)CC(NCc3ccncc3)C2=O)cc1 (stereo not drawn),n,n,67,n,n,68
COc1ccc2nc(SCC(=O)Nc3ccc4sc(C)nc4c3)c(C#N)cc2c1,n,n,n,n,n,n
Cc1cccc2sc(NC(=O)Cn3cccc3)nc12,n,n,56,n,n,n
O=C(CSc1nnc(CN2CCCCCC2=O)n1-c1ccccn1)NCC(F)(F)F,n,n,n,n,n,n
CC(C)Cn1cc(C(=O)NCCCN2CCCC2=O)c2c3ccccc3n(C)c2c1=O,n,n,n,n,n,n
C=CCNC(=O)C1CC(=O)N(c2ccc(OCC(=O)NCc3ccccc3)cc2)C1 (stereo not drawn),n,n,n,n,n,n
O=C(CSCC(=O)OCC(=O)c1ccc(Br)cc1)Nc1cccc2ccccc12,n,n,n,n,n,n
CC(C)(C)c1ccc(C(=O)CCCSC2=C(C#N)C(c3ccco3)C3=C(CCCC3=O)N2)cc1 (stereo not drawn),n,n,67,n,n,n
O=C1N=C(N2CCC(Cc3ccccc3)CC2)S/C1=C/c1cn[nH]c1-c1ccccc1,n,n,59.5,n,n,n
COc1ccc(C2C(C(=O)N3CCN(c4ccccc4)CC3)c3ccccc3C(=O)N2C)cc1 (stereo not drawn),x,x,x,n,n,x
SMILES,CYP2C19 activ,CYP2C9 activ,CYP2C9 inh,PostGolgi ctrl,PostGolgi yeast,CYP2C19 inhib
O=C(NCc1cn2ccsc2n1)c1cccs1,n,n,n,n,n,n
CCN(CC(=O)N1CCOCC1)S(=O)(=O)c1ccc(C)cc1,n,n,n,n,n,n
O=S(=O)(c1ccc(Br)s1)N1CCN(c2ccccn2)CC1,n,n,98.1,51.2,n,99.4
COc1ccc2[nH]c3c(=O)n(CCCCC(=O)N4CCCC4)c(=S)[nH]c3c2c1,n,n,60,n,n,n
CSc1nc(SCC(=O)NCc2ccco2)c2c3c(sc2n1)COC(C)(C)C3,n,n,n,n,n,n
COc1ccc(/C=C2/N=C(c3cccs3)OC2=O)cc1OC(C)C,n,n,72.2,n,n,n
O=C(CCCCCn1c(=S)[nH]c2cc3c(cc2c1=O)OCO3)N1CCN(C(=O)c2ccco2)CC1,n,n,64,n,n,n
CC(C)CNc1nc(Oc2ccc(=O)n(C)n2)nc(N2CCOCC2)n1,n,n,n,n,32.3,n
CC1(C)Cc2c(C#N)c(N3CCOCC3)nc(Cc3ccccc3)c2CO1,n,n,77,n,n,93
COCCCNS(=O)(=O)c1ccc(S(=O)(=O)N2CCCC2)cc1,n,n,n,n,n,n
O=C(Nc1ccc(N2CCN(C(=O)c3ccccc3)CC2)c(Cl)c1)c1ccco1,n,n,62,n,n,n
CCOC(=O)c1nn(-c2ccccc2C)c2nc(-c3ccc(Cl)cc3)c(C#N)c(=O)n12,n,n,n,n,n,n
CC(C)c1ccc(-c2cc(C(=O)N3N=C(C(F)F)CC3(O)C(F)F)c3ccccc3n2)cc1 (stereo not drawn),n,n,100.3,n,n,n
CCOC(=O)c1cc2sccc2n1Cc1ccccc1,n,n,n,n,n,n
COc1cc2c(cc1OC)C1=C(C#N)CN(CC(=O)O)CN1CC2,n,n,57,n,n,n
O=C1C=C(c2ccccc2)OC2(CCCC2)O1,n,n,n,n,n,63.0
CN(C)C=Nc1ncc2c3ccccc3n(Cc3ccccc3)c2c1C#N,n,n,n,x,x,n
COC(=O)c1sc(S(=O)(=O)N2CCN(c3ccc(OC)cc3)CC2)c(C(=O)OC)c1C,n,n,n,n,n,n
COCCOC(=O)C1=C(C)NC(=O)NC1c1cccs1 (stereo not drawn),n,n,n,n,n,n
CCOC(=O)C(NS(=O)(=O)c1ccc(Br)cc1)C(C)C (stereo not drawn),n,n,n,n,n,88.6
COC(=O)c1ccccc1NC(=O)c1noc2c1CCCC2,n,n,n,n,n,n
COc1ccc(C2(C(=O)N3CCOCC3)CCOCC2)cc1OC,n,n,n,n,n,n
O=C(OCC#CCSc1nnc(-c2ccc(Br)cc2)o1)c1ccco1,n,n,n,n,n,n
O=C(COC(=O)c1ccc2c(c1)OCO2)NC1CCS(=O)(=O)C1 (stereo not drawn),n,n,n,x,x,n
C/C=C(\C)CN1CCN(c2ccccc2F)CC1,n,n,n,n,n,73
SMILES,CYP2C19 activ,CYP2C9 activ,CYP2C9 inh,PostGolgi ctrl,PostGolgi yeast,CYP2C19 inhib
CCN1CCN(C(c2ccccc2)c2nnnn2CCc2ccc(OC)c(OC)c2)CC1 (stereo not drawn),n,n,n,n,n,n
O=C(Cn1nnc(-c2ccccc2F)n1)Nc1ccc(S(=O)(=O)NC2CCCC2)cc1,n,n,n,n,n,n
O=C(COC(=O)c1ccccc1OCc1ccccc1Cl)NC1CC1,n,n,n,n,n,53.0
CCOC(=O)N1CCC(NC(=O)CCC(=O)N2CC(C)Oc3ccc(C)cc32)CC1 (stereo not drawn),n,n,n,n,n,n
CC1CCCCN1C(=O)CSc1nnc(CSc2ncccn2)n1C (stereo not drawn),n,n,n,n,n,n
Cc1ccc(OCC(=O)N2N=C(C(F)(F)F)CC2(O)C(C)(C)C)cc1C (stereo not drawn),n,n,n,33,n,n
